Screening results from PubChem BioAssay.
Sampled rows, rich in hits. Any-hit rate of the full collection: about 12%.
JMJD2A Tudor inh – qHTS Assay for Inhibitors of JMJD2A-Tudor Domain; Potency, µM (titrated, usually from 114 µM), inactives show at the top dose activity change, negative = inhibition, most hits filed as inhibitors; AID 504339, 2011; AlphaScreen JMJD2A-Tudor / H3K4me3 peptide binding; 390,000 compounds, 4.4% hits; further: potency means the concentration at half of the fitted maximal effect; on the % scale 0 is the no-effect control and ±100 the full control effect; nearly all actives have a fitted effect of over 50% in size
PI5P4K alpha inh – qHTS for Inhibitors of phosphatidylinositol 5-phosphate 4-kinase (PI5P4K) | Phosphatidylinositol 5-phosphate 4-kinase type-2 alpha (Homo sapiens), P48426 | PI5P4Kalpha enzyme, ADP-Glo luminescence, 60 min; active compounds read low | max response, % | 330,000 compounds, 1.2% hits; active means max response of -50% or lower; inconclusive means between -30% and -50%; inactive means -30% or higher; further: value at the top dose of about 77 µM; on the % scale 0 is the no-effect control and ±100 the full control effect
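Reactions run in 0.038 M HEPES pH 7.4, 0.28 mM EGTA, 0.1% CHAPS and 5% DMSO, with PI5P4Kalpha, substrate, compound and 5 microM ATP final, one hour at room temperature. Readout is ADP-Glo luminescence.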
G9a inh – qHTS Assay for Inhibitors of Histone Lysine Methyltransferase G9a. G9a H3K9 monomethylation, AlphaScreen, 2 h. 350,000 compounds, 8.8% hits. Histone-lysine N-methyltransferase EHMT2 (Homo sapiens), Q96KQ7. AID 504332, 2011. Potency, µM (highest dose often 102 µM), without a hit: at the highest dose activity, negative = inhibition, usual class: inhibitors; further: potency means the concentration at half of the fitted maximal effect; on the % scale 0 is the no-effect control and ±100 the full control effect; nearly all actives have a fitted effect of over 75% in size
Target sequence (Q96KQ7 913-1193 limits assumed): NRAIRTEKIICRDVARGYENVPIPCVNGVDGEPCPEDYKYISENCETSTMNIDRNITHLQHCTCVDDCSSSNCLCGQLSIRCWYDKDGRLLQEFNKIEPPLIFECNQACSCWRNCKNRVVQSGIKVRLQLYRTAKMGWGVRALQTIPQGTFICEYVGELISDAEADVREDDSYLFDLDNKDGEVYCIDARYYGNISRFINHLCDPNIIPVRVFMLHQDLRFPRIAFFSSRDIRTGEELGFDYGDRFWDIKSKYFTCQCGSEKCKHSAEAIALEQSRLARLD
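AlphaScreen read-out: biotin-H3K9 peptide (500 nM) methylation by 20 nM enzyme with 20 uM SAM, 2 h at room temperature after 15 min compound preincubation; anti-monomethyl H3K9 antibody plus donor/acceptor beads, 10 min dark.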
BAZ2B inh – qHTS Assay for Inhibitors of BAZ2B; Potency, µM (series often up to 114 µM), without a hit: at the top dose activity change, negative = inhibition, actives largely listed as inhibitors; AlphaScreen BAZ2B-H3K14Ac peptide displacement; Bromodomain adjacent to zinc finger domain protein 2B (Homo sapiens), Q9UIF8; 360,000 compounds, 4.4% hits; AID 504333, 2011; further: potency means the concentration at half of the fitted maximal effect; on the % scale 0 is the no-effect control and ±100 the full control effect; nearly all actives have a fitted effect of over 60% in size
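AlphaScreen luminescence quantifies BAZ2B engagement of H3K14Ac peptide; the protein and biotinylated peptide are both at 50 nM final, buffer PBS pH 7.4 with 0.01% Tween-20, all steps at room temperature.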
PLK1 PBD inh – qHTS for Inhibitors of PLK1-PDB (polo-like kinase 1 - polo-box domain): Primary Screen; Plk1 PBD binding of FITC phosphopeptide, fluorescence polarization; Serine/threonine-protein kinase PLK1 (Homo sapiens), P53350; 360,000 compounds, 2.8% hits; Potency, µM, for inactives: max response, negative = inhibition, most hits filed as inhibitors; further: potency means the concentration at half of the fitted maximal effect; series mostly up to about 57 µM; on the % scale 0 is the no-effect control and ±100 the full control effect; nearly all actives have a fitted effect of over 65% in size
HP1b binding inh – HTS for Inhibitors of HP1-beta Chromodomain Interactions with Methylated Histone Tails; AlphaScreen HP1-beta / biotin-H3K9me3 peptide binding; Potency, µM (doses to about 114 µM), for inactives: at the top dose activity change, negative = inhibition, usual class: inhibitors; 390,000 compounds, 0.56% hits; AID 540317, 2011; further: potency means the concentration at half of the fitted maximal effect; nearly all actives have a fitted effect of over 70% in size
Target sequence (P83916 whole entry, looked up): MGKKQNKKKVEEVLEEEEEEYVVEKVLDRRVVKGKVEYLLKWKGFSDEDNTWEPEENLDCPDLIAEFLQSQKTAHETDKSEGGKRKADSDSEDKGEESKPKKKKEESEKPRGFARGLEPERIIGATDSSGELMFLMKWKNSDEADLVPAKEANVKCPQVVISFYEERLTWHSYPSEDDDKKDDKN
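AlphaScreen: HP1-beta (50 nM) preformed 30 min with biotin-H3(1-18)K9me3 peptide (50 nM) in PBS pH 7.4, 0.01% Tween-20. Compound added for 30 min at RT, then streptavidin donor/nickel chelate acceptor beads (10 ug/mL) for 30 min.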
* marks the source's active call; other numbers are inactive results; [ ] = another dose, or the depositor's remark. Unless noted, the call rests on the fitted dose curve; in most records, active means well fitted curve in the direction sought with a large enough effect; inconclusive means small, poorly fitted or top-dose-only effect, or another doubt; inactive means no such curve, though single readings can be large; an effect the other way counts as inactive or inconclusive.

For O=C(c1ccco1)N1CCN(C(=O)c2cc(-c3ccncc3)nc3ccc(Br)cc23)CC1 the results were JMJD2A Tudor inh 2%, PI5P4K alpha inh -9, PLK1 PBD inh -11% and HP1b binding inh 17%.
`CCOC(=O)CS(=O)(=O)c1ccccc1` gave JMJD2A Tudor inh 6%, PI5P4K alpha inh 0, G9a inh -11%[59 µM], BAZ2B inh -2%, PLK1 PBD inh -2% and HP1b binding inh 14%.
`O=C(NCc1ccncc1)C(=O)C1C(=O)Nc2ccccc21` (stereo not drawn) gave JMJD2A Tudor inh inconclusive, PI5P4K alpha inh 0, G9a inh -48%, BAZ2B inh inconclusive, PLK1 PBD inh -14% and HP1b binding inh -4%.
Screening O=C(CNC(=O)c1cccs1)N/N=C/c1c[nH]c2ccccc12 returned JMJD2A Tudor inh inconclusive, PI5P4K alpha inh -14, G9a inh 1%, BAZ2B inh -11%, PLK1 PBD inh 19µM* and HP1b binding inh 8%.
CC(=O)c1sc(NC(=O)CCN2C(=O)c3ccccc3C2=O)nc1C was read as JMJD2A Tudor inh -4%, PI5P4K alpha inh 9, G9a inh 20%, BAZ2B inh -19%, PLK1 PBD inh -1% and HP1b binding inh 18%.
Screening COc1ccccc1COC(=O)C(NC(=O)c1ccc(C)cc1)C(C)C (stereo not drawn) returned JMJD2A Tudor inh 32%, PI5P4K alpha inh 2, G9a inh 33%, BAZ2B inh 13%, PLK1 PBD inh 2% and HP1b binding inh 47%.
Screening Cc1sc2ncnc(N3CCC(C(=O)Nc4ccc(Cl)c(Cl)c4)CC3)c2c1C returned JMJD2A Tudor inh -5%, PI5P4K alpha inh -1, G9a inh -1%[12.7 µM], BAZ2B inh 1%, PLK1 PBD inh 2% and HP1b binding inh 40%.
For COc1ccc(NC2CCCN(C(=O)c3ccc(C(C)=O)s3)C2)cc1 (stereo not drawn) the results were JMJD2A Tudor inh -14%, PI5P4K alpha inh -7, G9a inh 50µM*, BAZ2B inh -39%, PLK1 PBD inh -8% and HP1b binding inh 35%.
For C/C=C/Cn1c(SCc2ccc(Cl)cc2)nc2c1c(=O)[nH]c(=O)n2C the results were JMJD2A Tudor inh 4%, PI5P4K alpha inh -10, G9a inh 45µM*, BAZ2B inh 1%, PLK1 PBD inh inconclusive and HP1b binding inh 7%.
For CCCc1cc(=O)n2nc(N3CCC(C(=O)N4CCN(c5cccc(OC)c5)CC4)CC3)sc2n1 the results were JMJD2A Tudor inh -18%, PI5P4K alpha inh 9, G9a inh 27%, BAZ2B inh -21%, PLK1 PBD inh -10% and HP1b binding inh 62%.
For CC1CCCC(C)N1C(=O)Cn1cc(/C=C2/C(=O)Nc3ccccc32)c2ccccc21 (stereo not drawn) the results were JMJD2A Tudor inh inconclusive, PI5P4K alpha inh -18, G9a inh 10µM*, BAZ2B inh inconclusive, PLK1 PBD inh -8% and HP1b binding inh inconclusive.
CS(=O)(=O)Nc1cccc(NC(=O)C2Cc3c(-c4ccccc4)ccnc3O2)c1 (stereo not drawn) was read as PI5P4K alpha inh -6 and PLK1 PBD inh -11%.
Screening COc1ccc(OCCOC(=O)CNC(=O)c2cccc(C)c2)cc1 returned JMJD2A Tudor inh -2%, PI5P4K alpha inh 6, G9a inh 50µM*, BAZ2B inh 13%, PLK1 PBD inh -2% and HP1b binding inh 13%.
Screening CN(CCNC(=O)c1cn(C)c2ccc(S(=O)(=O)N3CCCC3)cc2c1=O)CCc1ccccc1 returned JMJD2A Tudor inh -8%, G9a inh 2.2µM*, BAZ2B inh -4%, PLK1 PBD inh -4% and HP1b binding inh 21%.
CCOc1ccc(NC(=O)c2ccccn2)cc1 was read as JMJD2A Tudor inh 16µM*, PI5P4K alpha inh -10, G9a inh -4%[59 µM], BAZ2B inh 8%, PLK1 PBD inh -16% and HP1b binding inh 18%.
